Assay outcomes (PubChem)
Only some compounds are listed: those with a hit (about 6.5% of all), similar ones and a draw of the others.
DPM-DC inhibit = inhibitors of Streptococcus pneumoniae diphosphomevalonate decarboxylase; purified DPM-DC, PK/LDH coupled NADH fluorescence; calls only at 10 µM; 65,000 tested, 0.49% active;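 active means the 320 compounds with the highest percent inhibition in the single-dose primary screen, excluding strongly autofluorescent ones, cut at about 32% in these data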;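 further: kinetic rate of NADH fluorescence loss reporting ADP formed by the decarboxylase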
Fluor 339 460 = intrinsic fluorescence of library compounds, ex339/em460 – biochemical, MLSMR library, data from DPM-DC assay, artefact control, profiling panel; fluorescence fold increase at 10 µM; compound autofluorescence, ex339/em460 nm, NADH buffer; hits give high values; 1 = no-compound wells, NADH background; 65,000 tested, 5.5% active;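 active means at 10 µM, mean starting fluorescence two-fold or more over control wells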;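 further: signal is the first read of a kinetic run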
MK inhibit = S. pneumoniae mevalonate kinase inhibition | purified MK, PK/LDH-coupled NADH absorbance 340 nm | inhibition, % at 10 µM | 65,000 tested, 0.48% active | AID 555;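 active means ranked among the strongest by inhibition in the single 10 µM screen, a fixed top-ranked set picked for dose follow-up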
NADH enzymes = inhibition of NAD/NADH coupling enzymes, library profiling. coupled PK/LDH NADH assays, four targets. IC50, µM (series often up to 10 µM), for inactives: at the highest dose inhibition. 65,000 tested, 0.02% active;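 active means single-dose screening hits from any of four coupled enzyme assays that gave an IC50 when retested across doses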;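 further: the DPM-DC format reads NADH fluorescence rather than 340 nm absorbance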
A340 absorber = compounds absorbing at 340 nm; compound absorbance at 340 nm, fold over control; fold change at 10 µM; 65,000 tested, under 10 active;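 active means at 10 µM dose, initial 340 nm absorbance at least 2 fold that of control wells; inactive means change under 2 fold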;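 further: initial absorbance extrapolated from kinetic A340 decline of NADH oxidation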
Spn PMK inh = blocks S. pneumoniae phosphomevalonate kinase | purified PMK, PK/LDH-coupled NADH absorbance 340 nm | inhibition, % at 10 µM | 65,000 tested, 0.49% active;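 active means top-ranked compounds by inhibition in the single 10 µM screen, taking a fixed number of the strongest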;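 further: 0% = full reaction with DMSO carrier and 100% = background rate without enzyme reaction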
An asterisk follows results filed as active; i = inactive; · = no result shown; + = active, no number.

SMILES	DPM-DC inhibit	Fluor 339 460	MK inhibit	NADH enzymes	A340 absorber	Spn PMK inh
COc1ccc2cc3cc(C(=O)NCc4ccc5c(c4)OCO5)oc3nc2c1	·	5.1*	0	6%	1	11
CC(=O)Nc1c(O)n(C)c2ccccc12	i	0.99	11	8%	0.98	+
CCOc1ccc(S(=O)(=O)Nc2ccccc2C(=O)NCc2ccco2)cc1	·	4.9*	0	6%	1	12
CN(C)S(=O)(=O)c1ccc(C(=O)OCC(=O)c2ccc(OC(F)F)cc2OC(F)F)cc1	i	1	2	8%	1	20
COc1ccc(C2C(C#N)=C(SC)NC3=C2C(=O)CC(C)(C)C3)cc1 (stereo not given)	i	1.1	4	4%	1.1	3
CN1CCN(C(=O)c2cc3c(ccc4ccccc43)oc2=O)CC1	·	3.9*	15	9%	1	3
CCn1c(=O)cc(SCC(=O)NCc2ccccn2)c2ccccc21	i	1.2	5	6%	1	9
CCOc1ccc(C2CC(c3cccc(OC)c3)Nc3ncnn32)cc1 (stereo not given)	i	1.1	6	3%	1	2
O=C(Nc1ccc(N2CCOCC2)c(Cl)c1)C1CCCCC1	i	1.1	8	7%	1	11
CC1(C)CC(=O)c2cc(OCC(=O)NCCCN3CCN(c4ccccc4F)CC3)ccc2O1	·	3.4*	0	2%	1	13
COc1ccccc1N1CCN(C(=O)Cn2nc(C(F)(F)F)c3c2CCC3)CC1	i	1.1	7	6%	1	8
CCCCOc1ncnc2c1[nH]c1ccccc12	i	2.3*	0	3%	1.1	0
O=c1oc2ccc(Br)cc2cc1-c1nc2ccccc2o1	i	2.3*	9	10%	1	6
CCOC(=O)CC1C(=O)NCCN1C(=O)Nc1ccccc1 (stereo not given)	i	1.1	49*	17%	1.1	1
O=C(NCC1CCCO1)C1CCN(S(=O)(=O)N2CCCC2)CC1 (stereo not given)	i	1	0	7%	1	21
COC(=O)c1ccc(CNC(=O)CSc2nnc(COc3ccccc3)n2C)o1	i	1.1	7	5%	1	9
CCOc1ccc2oc(-c3ccccc3)c(C(=O)N3CCN(C)CC3)c2c1	·	2.2*	0	0%	1.1	0
O=C(O)c1cc(S(=O)(=O)O)ccc1O	i	1.3	1	1%	1	3
O=C(O)c1ccc(CNc2ccccc2C(=O)O)cc1	i	2.6*	1	9%	1.1	4
CS(=O)(=O)N1CCCC(C(=O)NCc2cccs2)C1 (stereo not given)	i	1.1	0	8%	1	25*
COC(=O)c1ccc(S(=O)(=O)N(Cc2cc3cc4c(cc3[nH]c2=O)OCO4)C2CCCCC2)cc1	·	3.6*	10	6%	1	2
OC1(c2cccc(C(F)(F)F)c2)CCN(c2ncnc3c2[nH]c2ccc(F)cc23)CC1	i	2.5*	7	4%	1.1	1
Cn1ncc2c1ncn1c(-c3ccccc3Cl)nnc21	i	1.1	4	2%	1.1	1
CN(C)/C=N/c1c(C#N)cnn1-c1ccccc1	i	1.1	0	0%	1	1
CCOCC(=O)Nc1ccc(S(=O)(=O)NCCc2ccccc2)cc1	i	1.1	5	4%	1	8
SMILES	DPM-DC inhibit	Fluor 339 460	MK inhibit	NADH enzymes	A340 absorber	Spn PMK inh
COc1ccc(-c2cc3nc(C)cc(C)n3n2)c(OC)c1	i	3.2*	0	13%	1.1	16
COc1ccc2[nH]c(=O)c(CN(C)C(=O)COc3ccccc3)cc2c1	·	3.4*	11	15%	1	18
COc1ccccc1C(=O)N1CCN(c2ccccn2)CC1	i	1.2	0	2%	1.1	5
Cc1nnc2ccc(Oc3ccc(-c4ccccc4)cc3)nn12	i	1.1	6	4%	1.1	5
CCOC(=O)C1CCCN(C(=O)C2CCN(S(=O)(=O)CC)CC2)C1 (stereo not given)	i	1.1	0	3%	1	10
Cn1c(=O)[nH]c2cc(Cl)cnc21	i	1.1	0	5%	1	10
CC(C)CC(OC(=O)c1ccco1)C(=O)NC1CCCCC1 (stereo not given)	i	0.99	0	9%	0.97	22
CCOc1ccccc1N(C(=O)c1snc(C(N)=O)c1N)C(C(=O)NC1CCCC1)c1ccco1 (stereo not given)	i	2.4*	5	14%	1.1	·
COc1cc(CNc2ccc3[nH]c(=O)[nH]c3c2)ccc1OCC(=O)NC(C)(C)C	·	4.9*	5	9%	0.99	13
CCc1nc(N)c(C#N)c(-c2ccccc2OC)c1C	i	2.3*	5	10%	1.1	15
COc1ccc(-c2cn3c(C)c(C(=O)Nc4cc(NC(C)=O)ccc4OC)sc3n2)cc1	·	3.4*	2	4%	1	17
Cc1ccc(NC(=O)c2oc3ccc(S(=O)(=O)N4CCOCC4)cc3c2C)cc1C	·	3.1*	4	5%	1.1	11
COc1ccc(NC(=O)c2oc3ccccc3c2NC(=O)c2ccc(OC)c(OC)c2)c(OC)c1	·	5*	0	7%	1.1	13
CSc1nnnn1-c1cccc(O)c1	i	1.1	24	18%	1.1	22
CCCCCC(=O)Nc1cc(N(C)C)nc2ccccc12	·	2.2*	0	2%	1.1	4
N#Cc1nc(-c2ccco2)oc1NCc1ccc(F)cc1	i	3.3*	11	15%	1	10
CC1CC(C)CN(S(=O)(=O)c2ccc(C(=O)Nc3nnc(-c4cccs4)o3)cc2)C1 (stereo not given)	·	3.8*	1	4%	1.1	6
CCCCn1c2c(c(=O)n(C)c1=O)C(c1ccc(OC)cc1)N1CCCCCC1=N2 (stereo not given)	i	1.3	0	5%	1.1	11
O=C(c1nc(-c2ccccc2)n(-c2ccccc2)n1)N1CCN(S(=O)(=O)c2ccccc2)CC1	i	1.1	2	6%	1	9
Cc1nc2ccccc2c(=O)n1NCc1cc(Br)cs1	i	1.2	1	6%	0.99	10
CCCc1ccc2c(N)c(C#N)sc2n1	·	2.1*	5	7%	1.1	8
Cc1ccc(-c2nc3cc(C)ccc3o2)cc1	i	0.87	1	4%	1.1	0
CCn1c2ccccc2c2nnc(SCC(=O)NC(C(=O)OC)C(C)C)nc21 (stereo not given)	i	1.1	9	7%	1	13
O=C(CCCNS(=O)(=O)c1cccc2nsnc12)NC1CCCCC1	i	1.1	4	7%	1	17
Cc1ccc(NC(=O)c2cccc(N3C(=O)CCC3=O)c2)nc1	i	1.1	9	3%	1	0
Cc1cc(N2CCN(C(=O)c3ccco3)CC2)n2nc(C)c(-c3ccccc3)c2n1	i	1.4	11	7%	1.1	11
CCOC(=O)N1CCN(C(=O)CN(c2cccc(C(F)(F)F)c2)S(C)(=O)=O)CC1	i	1.1	3	1%	1	1
CC(C)C1N=C2c3ccccc3N=C(SCC#N)N2C1=O (stereo not given)	i	2.6*	7	8%	1.1	8
